# Laboratory results reported in PubChem BioAssay (Tox21).
# Values joined by “and” are separate entries in the source; they are usually repeats but may differ in a detail not shown here. Equal values may be shown once. Inconclusive results are not listed. A number with no mark means an inactive call. Active and inactive are the calls of the source. The call rests on the fitted dose curve; in most records, active means well fitted activation curve with a large enough effect in the repeat runs; inconclusive means weak or mixed curves; inactive means no such curve, though single readings can be large or run the other way.
# Target: Nuclear receptor subfamily 1 group I member 2 (Homo sapiens) (UniProt O75469)
# Test: Human pregnane X receptor (PXR) small molecule agonists, qHTS assay (AID 1346982); further: nearly all actives have a fitted effect of over 35% in size
# Conditions: PXR-Luc HepG2, CYP3A4 luciferase reporter, 24 h; series mostly up to 92.4 µM; activation: at the top concentration
# Excerpt: National Center for Advancing Translational Sciences [NCATS]
# NIH Chemical Genomics Center [NCGC]
# U.S. Environmental Protection Agency [EPA]
# National Institutes of Environmental Health Sciences [NIEHS]
# National Toxicology Program [NTP]
# The human pregnane X receptor (hPXR) regulates the expression of several drug metabolizing enzymes and induction of these proteins is a major mechanism for developing drug resistance in cancer. One such key enzyme catalyzing the drug metabolism is cytochrome P450 3A4 (CYP3A4). Changes in CYP3A4 expression affect drug metabolism, thereby reducing the therapeutic efficacy and altering toxicological response to a drug and which finally causes adverse drug interaction. To screen Tox21 libraries for compounds that activate hPXR-mediated CYP3A4 gene expression, PXR-Luc HepG2 cells were used.
# PXR-Luc HepG2 cells were dispensed at 2,000 per well in 5uL of assay medium containing 5% charcoal-stripped FBS into white solid bottom 1536-well plates (Corning Life Sciences, Corning, NY) using a Multidrop Combi (Thermo Scientific, Waltham, MA) dispenser. The assay plates were incubated at 37 C and 5% CO2 for 5hr, and then 23nL of compounds dissolved in DMSO and positive control were transferred using a Pintool station (Wako, San Diego, CA). The assay plates were incubated at 37C and 5% CO2 for 24hr. For luciferase read, 4uL of ONE-Glo reagent (Promega Corporation, Madison, WI) was added to each well of the assay plates using Flying Reagent Dispenser (FRD, Aurora Discovery, San Diego, CA) and incubated the assay plates at room temperature for 30min. The luminescence signal was quantified using a ViewLux plate reader (Perkin Elmer, Shelton, CT).
# On the % scale 0 is the no-effect control and ±100 the full control effect; potency means the concentration at half of the fitted maximal effect.
# Nuclear receptor subfamily 1 group I member 2 (Homo sapiens), sequence (O75469 whole entry, looked up): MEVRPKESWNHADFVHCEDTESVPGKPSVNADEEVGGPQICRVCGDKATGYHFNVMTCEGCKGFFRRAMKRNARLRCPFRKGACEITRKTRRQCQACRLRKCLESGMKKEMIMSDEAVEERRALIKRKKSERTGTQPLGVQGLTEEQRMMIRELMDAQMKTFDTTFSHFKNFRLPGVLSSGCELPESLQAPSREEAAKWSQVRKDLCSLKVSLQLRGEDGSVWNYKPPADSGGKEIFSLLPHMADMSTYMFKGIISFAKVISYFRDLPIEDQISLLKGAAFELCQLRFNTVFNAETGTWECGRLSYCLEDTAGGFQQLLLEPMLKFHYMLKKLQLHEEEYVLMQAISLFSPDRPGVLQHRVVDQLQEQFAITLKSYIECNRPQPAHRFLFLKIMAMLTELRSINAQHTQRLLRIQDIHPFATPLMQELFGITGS
Compound,activation,Potency
CC(C)(O)C#CC(C)(C)O,4.15%,
CCCCNC(=O)NCCCC,19.4%,
COc1ccc(CCN(C)CCCC(C#N)(c2cc(OC)c(OC)c(OC)c2)C(C)C)cc1OC (stereo not given),,4.73 µM (active)
O=C1CCCN1C1CCCCC1,30.8%,
CN1CCCC1,-2.84%,
CC(=O)CC(C)(C)C1CCCCC1,0.733%,
N[C@@H](C(=O)N[C@@H]1C(=O)N2C(C(=O)O)=C(Cl)CS[C@H]12)c1ccccc1,-7.63% [at 8.39 µM],
C1CN(CCOCCN2CCOCC2)CCO1,11%,
CCOc1ccc(C(=O)OCCN(CC)CC)cc1,0.151% [at 42.5 µM],
CCC(=O)OC(C)c1ccccc1 (stereo not given),5.71%,
CC(=O)Nc1c(I)cc(I)c(C(=O)O)c1I,-4.49% [at 42.5 µM],
CCC=O,2.82%,
Cc1[nH]c(=O)c(C#N)cc1-c1ccc2nccn2c1,6.31% [at 42.5 µM],
NS(=O)(=O)c1ccc(C(=O)O)cc1,-6.67% [at 42.5 µM],
Cc1ccc(C#N)cc1,10.7%,
CC(C)(c1ccc(O)cc1)c1ccc(O)cc1,,24.1 µM (active) and 9.86 µM (active)
CCOC(=O)c1cccc(N)c1,-8.87% [at 42.5 µM],
NC(CSCC(=O)O)C(=O)O (stereo not given),-9.84% [at 42.5 µM],
C=COCC1CCC(CO)CC1 (stereo not given),-3.76%,
Nc1c2c(nc3ccccc13)CCCC2O (stereo not given),-23% [at 42.5 µM],

Compound,activation,Potency
CCOC(=O)C(=O)OCC,9.89%,
CC(=O)CC(C)C,-2.51%,
CN1CC(=O)NC1=N,0.0866% [at 42.5 µM],
CCc1cccc2c(CCO)c[nH]c12,0.675% [at 42.5 µM],
Nc1cc(=O)[nH]c(N)n1,-5.63% [at 42.5 µM],
C[C@](N)(Cc1ccc(O)cc1)C(=O)O,-9.59% [at 8.39 µM],
c1ccc([C@H]2CN3CCSC3=N2)cc1,-10% [at 42.5 µM],
O=C(O)CNC(=O)c1ccc([N+](=O)[O-])cc1,10.1%,
COC(=O)c1cc(C(=O)OC)cc(S(=O)(=O)O)c1,19.8%,
NS(=O)(=O)c1cc(C(=O)NN2C[C@H]3[C@H]4CCC(C4)[C@H]3C2)ccc1Cl,-1.57% [at 42.5 µM],
N=C(N)c1ccc2cc(OC(=O)c3ccc(N=C(N)N)cc3)ccc2c1,-3.43% [at 42.5 µM],
CC(C)CCCC(C)N (stereo not given),-6.48% [at 42.5 µM],
Cc1ccc(=O)n(-c2ccccc2)c1,0.869% [at 42.5 µM],
C[C@H](NC(CCc1ccccc1)C(=O)O)C(=O)N1CCC[C@H]1C(=O)O (stereo not given in full),-7.62% [at 42.5 µM],
CN1CCN(c2cc3c(cc2F)c(=O)c(C(=O)O)cn3-c2ccc(F)cc2)CC1,6.34% [at 42.5 µM],
O=C(O)CN(CCOCCOCCN(CC(=O)O)CC(=O)O)CC(=O)O,-3.68% [at 0.349 µM],
O=C(O)CCCc1ccccc1,-3.85% [at 42.5 µM],
CC(C[N+](C)(C)C)OC(N)=O (stereo not given),-1.77% [at 42.5 µM],
COc1ccc2c(c1)c(CC(=O)OCC(=O)O)c(C)n2C(=O)c1ccc(Cl)cc1,-5.08% [at 42.5 µM],
C1OCOCO1,0.124%,
